Experimental data: PubChem BioAssay (EPA / NIEHS)
Inconclusive results are not listed. Activity calls are given as the source filed them. How the source made its calls, unless noted: active means hit-call score of the fitted dose curve at least 0.9, where 1 is the maximum; inactive means score below 0.9.

Columns and labels:
[1] = ATG_ERE_CIS: Attagene CIS-FACTORIAL HepG2 Assay for Estrogen Response Element (ERE) (AID 2282940); conditions: HepG2 ERE cis-reporter, Attagene RNA transcript; actives raise or lower the signal
Procedure, shortened: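 Readout: reporter mRNA induction by RT-PCR, FAM-labelled primer extension, HpaI digestion and capillary electrophoresis, 24 h after dosing transfected HepG2 cells. Endogenous transcription factors act on cis-element-regulated reporters. Gain or loss fitted against DMSO.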

[2] = target: Estrogen-related receptor gamma (Homo sapiens) (UniProt P62508); test: ATG_ERRg_TRANS: Attagene TRANS-FACTORIAL HepG2 Assay for human Estrogen-Related Receptor gamma (ERRg) (AID 2282977; active means hit-call score of the fitted dose curve at least 0.9, where 1 is the maximum;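 further: hits increase reporter signal over DMSO so potencies reflect activators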); conditions: HepG2 Attagene TRANS reporter, ERRg transactivation
Procedure, shortened: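 Induction of reporter transcripts through a chimeric NR-Gal4 protein is quantified in transfected human HepG2 liver cells after 24 h chemical exposure, using RT-PCR with capillary electrophoresis detection and DMSO as baseline.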

[3] = BSK_4H_Eotaxin3: BioMAP Diversity Plus: 4H Assay for Eotaxin 3 Biomarker Activity (AID 2283000); conditions: primary human endothelial cells (HUVEC); actives raise or lower the signal
Procedure, shortened: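 ELISA quantitation of CCL26 (Eotaxin-3) protein from chemically dosed human vascular endothelial cells at 24 h; increases and decreases both scored relative to DMSO-treated baseline.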

[4] = read-out: Intercellular Adhesion Molecule 1 (ICAM1), ICAM1 (gene 3383); test: BSK_3C_ICAM1: BioMAP Diversity Plus: 3C Assay for Intercellular Adhesion Molecule 1 (ICAM1) Biomarker Activity (AID 2283003); conditions: primary human endothelial cells (HUVEC); actives raise or lower the signal
Procedure, shortened: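 Chemicals are dosed onto primary human umbilical vein endothelium (3C system). After 24 h, ICAM-1 is measured by ELISA, and responses are fitted bidirectionally relative to DMSO.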

[5] = read-out: Monokine induced gamma interferon (MIG), CXCL9 (gene 4283); test: BSK_3C_MIG: BioMAP Diversity Plus: 3C Assay for Monokine induced gamma interferon (MIG) Biomarker Activity (AID 2283021); conditions: primary human endothelial cells (HUVEC); actives raise or lower the signal;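 on AC50: MIG protein level measured by immunoassay in the treated endothelial cultures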
Procedure, shortened: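 Endothelial primary cells (human umbilical vein) are dosed with test chemical in the 3C system. MIG levels are measured by ELISA at 24 h and fitted in both directions relative to DMSO.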

[6] = read-out: Urokinase-type plasminogen activator receptor (uPAR), PLAUR (gene 5329); test: BSK_4H_uPAR: BioMAP Diversity Plus: 4H Assay for Urokinase-type plasminogen activator receptor (uPAR) Biomarker Activity (AID 2283030); conditions: primary human endothelial cells (HUVEC); actives raise or lower the signal
Procedure, shortened: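 Endpoint derived via bidirectional curve fitting against DMSO baseline; readout was ELISA detection of uPAR on umbilical vein endothelial cells at 24 h post-treatment, with SRB-stained parallel cultures assessing cytotoxicity.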

[7] = read-out: Monokine induced gamma interferon (MIG), CXCL9 (gene 4283); test: BSK_BE3C_MIG: BioMAP Diversity Plus: BE3C Assay for Monokine induced gamma interferon (MIG) Biomarker Activity (AID 2283035); conditions: primary human bronchial epithelial cells; actives raise or lower the signal
Procedure, shortened: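 Dose cells (human primary bronchial epithelial), incubate 24 h, quantify MIG by ELISA, then fit concentration–response in both directions relative to DMSO control.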

[8] = read-out: Plasminogen activator inhibitor-1 (PAI1), SERPINE1 (gene 5054); test: BSK_BE3C_PAI1: BioMAP Diversity Plus: BE3C Assay for Plasminogen activator inhibitor-1 (PAI1) Biomarker Activity (AID 2283037); conditions: primary human bronchial epithelial cells; actives raise or lower the signal
Procedure, shortened: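 Values derive from bidirectional fitting against DMSO baseline of PAI-1 levels, measured by ELISA in human bronchial epithelial cells 24 h after compound addition.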

[9] = read-out: urokinase plasminogen activator (uPA), PLAU (gene 5328); test: BSK_BE3C_uPA: BioMAP Diversity Plus: BE3C Assay for urokinase plasminogen activator (uPA) Biomarker Activity (AID 2283038); conditions: primary human bronchial epithelial cells; actives raise or lower the signal
Procedure, shortened: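 Using confluent primary human lung bronchial epithelial cultures, we dosed chemicals, waited 24 h, then ran a uPA ELISA, fitting bidirectionally against DMSO.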

[10] = read-out: Tissue plasminogen activator (tPA), PLAT (gene 5327); test: BSK_BE3C_tPA: BioMAP Diversity Plus: BE3C Assay for Tissue plasminogen activator (tPA) Biomarker Activity (AID 2283041); conditions: primary human bronchial epithelial cells; actives raise or lower the signal;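 further: tPA level quantified by ELISA one day after compound addition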
Procedure, shortened: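 Gain- or loss-of-signal in tPA, measured by ELISA, derived by bidirectional fitting against DMSO. Cells: human primary bronchial epithelial; read at 24 h after chemical dosing.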

[11] = read-out: serum amyloid A (SAA), SAA1 (gene 6288); test: BSK_CASM3C_SAA: BioMAP Diversity Plus: CASM3C Assay for serum amyloid A (SAA) Biomarker Activity (AID 2283049); conditions: primary human coronary artery smooth muscle cells; actives raise or lower the signal;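 further: SAA protein level quantified by ELISA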
[12] = read-out: Thrombomodulin, THBD (gene 7056); test: BSK_CASM3C_Thrombomodulin: BioMAP Diversity Plus: CASM3C Assay for Thrombomodulin Biomarker Activity (AID 2283051); conditions: primary human coronary artery smooth muscle cells; actives raise or lower the signal;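 further: thrombomodulin protein level measured by ELISA 24 h after dosing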
[13] = CCTE_Harrill_HTTr_Apoptosis_MCF7: CCTE's 6-hour Apoptosis Assessment for the High-Throughput Transcriptomics (HTTr) Platform, in MCF-7 cells cultured in DMEM + 10% fetal bovine serum, Harrill Lab (AID 2284011)
Procedure, shortened: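 Apoptosis in MCF-7 cells grown in DMEM with 10% fetal bovine serum was scored after a six hour exposure by high content imaging of caspase-3/7 activation (CellEvent Caspase 3/7 Green), with DMSO serving as negative control and baseline.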

[14] = target: Estrogen receptor beta (Homo sapiens) (UniProt Q92731); test: OT_ER_ERbERb_1440: Odyssey Thera (OT) 24-hour HEK293T Protein-Complementation Assay for Estrogen Receptor-beta/-beta Homodimer (AID 2283380; active means hit-call score of the fitted dose curve at least 0.9, where 1 is the maximum;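 further: scored as signal increase over DMSO baseline for both agonists and antagonists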)
Procedure, shortened: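 HEK293T cells stably expressing ER beta LBD (aa 310-547) homodimer fragment-complementation reporter, dosed 24 h. Cells formaldehyde-fixed, Draq5-stained; gain in nuclear (agonist) or nuclear plus cytoplasmic (antagonist) fluorescence versus DMSO read by laser scanning cytometry.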

[15] = target: Retinoic acid receptor RXR-alpha (Homo sapiens) (UniProt P19793); test: OT_NURR1_NURR1RXRa_1440: Odyssey Thera (OT) 24-hour HEK293T Protein Complementation Assay for Nurr1/retinoid X receptor (RXR) (AID 2283386; active means hit-call score of the fitted dose curve at least 0.9, where 1 is the maximum)
Procedure, shortened: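 Steps: fragment-tagged Nurr1 and RXRα expressed in HEK293T; compounds added; after 24 h, complemented reporter quantified by fluorescence intensity; signal increase over DMSO fitted as the single endpoint.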

[16] = ACEA_AR_agonist_AUC_viability: ACEA Biosciences xCELLigence Real-Time Cell Analysis on Androgen Receptor Agonism for Viability (AID 2283775; active means hit-call score of the fitted dose curve at least 0.9, where 1 is the maximum;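 on AC50: viability read 80 hours after compound addition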)
Procedure, shortened: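 22Rv1 cells; impedance growth kinetics; 8-pt 1:4 dilutions from 100 uM top final, ≤0.5% DMSO; n = 2; 80 h read; AUC viability, loss-of-signal vs DMSO.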

[17] = CCTE_Harrill_HTTr_Viability_MCF7: CCTE's 6-hour Cell Viability Assessment for the High-Throughput Transcriptomics (HTTr) Platform, in MCF-7 cells cultured in DMEM + 10% fetal bovine serum, Harrill Lab (AID 2284010)
Procedure, shortened: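 Read-out is propidium iodide gain of signal by high-content imaging, reflecting membrane integrity loss. Measurements are taken 6 h after dosing, eight concentrations per chemical, with DMSO serving as baseline for bidirectional curve fitting.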

[18] = target: Retinoic acid receptor RXR-alpha (Homo sapiens) (UniProt P19793); test: OT_NURR1_NURR1RXRa_0480: Odyssey Thera (OT) 8-hour HEK293T Protein Complementation Assay for Nurr1/retinoid X receptor (RXR) (AID 2283385; active means hit-call score of the fitted dose curve at least 0.9, where 1 is the maximum)
Procedure, shortened: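 Interaction of bait and prey reconstitutes a functional reporter, whose fluorescence was measured in HEK293T cells dosed with compound for 8 hours. Signal gain relative to DMSO defined the single endpoint.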

[19] = ACEA_AR_antagonist_AUC_viability: ACEA Biosciences xCELLigence Real-Time Cell Analysis on Androgen Receptor Antagonism for Viability (AID 2283776; active means hit-call score of the fitted dose curve at least 0.9, where 1 is the maximum;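 further: 22Rv1 human prostate cancer cells growing on impedance electrode plates; area under impedance growth curve at 80 h after dosing as viability; hits lower the growth signal relative to DMSO meaning cytotoxicity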)
Procedure, shortened: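 Impedance read-out (RT-CES): area under growth curve at 80 h post-dose, loss of signal scored vs DMSO baseline. 22Rv1 cells; 8-pt 1:4 series, top 100 uM final, ≤0.5% DMSO; biological duplicate.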

[20] = target: Bile acid receptor (Homo sapiens) (UniProt Q96RI1); test: ATG_FXR_TRANS: Attagene TRANS-FACTORIAL HepG2 Assay for Farnesoid X Receptor (FXR) (AID 2282979; active means hit-call score of the fitted dose curve at least 0.9, where 1 is the maximum;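 further: hits raise reporter mRNA above DMSO so AC50 marks FXR activation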); conditions: HepG2 Attagene TRANS FXR-GAL4 reporter transcription
Procedure, shortened: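 After 24 h chemical treatment of transfected HepG2 cells, GAL4-UAS reporter transcripts driven by an exogenous FXR-GAL4 fusion were measured by RT-PCR and capillary electrophoresis. Increases over DMSO were fitted.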

Measured: AC50

Chain of Estrogen-related receptor gamma (Homo sapiens) (P62508 whole entry, looked up, the tested form may be a part): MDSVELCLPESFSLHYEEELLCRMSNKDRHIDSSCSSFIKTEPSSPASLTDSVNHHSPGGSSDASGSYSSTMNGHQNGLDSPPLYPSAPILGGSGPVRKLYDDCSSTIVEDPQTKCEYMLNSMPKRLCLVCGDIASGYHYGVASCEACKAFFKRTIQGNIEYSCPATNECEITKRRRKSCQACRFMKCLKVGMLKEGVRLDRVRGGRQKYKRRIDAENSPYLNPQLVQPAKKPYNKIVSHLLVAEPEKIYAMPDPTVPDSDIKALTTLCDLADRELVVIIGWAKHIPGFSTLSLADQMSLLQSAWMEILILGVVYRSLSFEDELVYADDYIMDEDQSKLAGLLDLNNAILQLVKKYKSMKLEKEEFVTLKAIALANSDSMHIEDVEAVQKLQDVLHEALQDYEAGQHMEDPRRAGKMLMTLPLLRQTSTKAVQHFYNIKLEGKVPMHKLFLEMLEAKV
Chain of Estrogen receptor beta (Homo sapiens) (Q92731 whole entry, looked up, the tested form may be a part): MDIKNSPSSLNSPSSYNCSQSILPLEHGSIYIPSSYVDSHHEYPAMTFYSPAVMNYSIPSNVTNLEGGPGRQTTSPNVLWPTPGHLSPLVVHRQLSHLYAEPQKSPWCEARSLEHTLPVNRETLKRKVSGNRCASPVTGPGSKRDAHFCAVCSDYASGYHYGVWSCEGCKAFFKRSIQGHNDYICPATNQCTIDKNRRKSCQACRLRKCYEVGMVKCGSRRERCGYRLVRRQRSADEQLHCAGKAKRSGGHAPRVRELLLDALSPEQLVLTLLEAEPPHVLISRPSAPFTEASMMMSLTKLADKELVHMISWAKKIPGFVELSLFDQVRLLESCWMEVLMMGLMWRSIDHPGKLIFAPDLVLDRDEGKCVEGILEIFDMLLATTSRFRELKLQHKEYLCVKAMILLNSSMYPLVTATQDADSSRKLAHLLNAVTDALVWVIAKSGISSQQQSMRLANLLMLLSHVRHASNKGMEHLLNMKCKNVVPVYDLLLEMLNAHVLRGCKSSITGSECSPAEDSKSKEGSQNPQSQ
Chain of Retinoic acid receptor RXR-alpha (Homo sapiens) (P19793 whole entry, looked up, the tested form may be a part): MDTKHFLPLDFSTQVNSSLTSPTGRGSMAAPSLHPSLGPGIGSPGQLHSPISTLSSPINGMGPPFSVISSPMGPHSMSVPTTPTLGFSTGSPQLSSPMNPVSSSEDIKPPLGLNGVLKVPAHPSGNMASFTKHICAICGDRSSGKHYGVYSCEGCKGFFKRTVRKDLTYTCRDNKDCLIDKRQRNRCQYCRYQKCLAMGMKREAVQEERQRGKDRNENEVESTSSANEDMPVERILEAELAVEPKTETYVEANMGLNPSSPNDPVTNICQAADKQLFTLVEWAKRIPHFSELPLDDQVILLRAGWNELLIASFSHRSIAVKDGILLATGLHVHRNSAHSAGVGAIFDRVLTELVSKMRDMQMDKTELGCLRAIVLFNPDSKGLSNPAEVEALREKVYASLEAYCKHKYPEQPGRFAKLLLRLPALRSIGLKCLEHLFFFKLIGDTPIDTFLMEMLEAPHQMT
Chain of Bile acid receptor (Homo sapiens) (Q96RI1 whole entry, looked up, the tested form may be a part): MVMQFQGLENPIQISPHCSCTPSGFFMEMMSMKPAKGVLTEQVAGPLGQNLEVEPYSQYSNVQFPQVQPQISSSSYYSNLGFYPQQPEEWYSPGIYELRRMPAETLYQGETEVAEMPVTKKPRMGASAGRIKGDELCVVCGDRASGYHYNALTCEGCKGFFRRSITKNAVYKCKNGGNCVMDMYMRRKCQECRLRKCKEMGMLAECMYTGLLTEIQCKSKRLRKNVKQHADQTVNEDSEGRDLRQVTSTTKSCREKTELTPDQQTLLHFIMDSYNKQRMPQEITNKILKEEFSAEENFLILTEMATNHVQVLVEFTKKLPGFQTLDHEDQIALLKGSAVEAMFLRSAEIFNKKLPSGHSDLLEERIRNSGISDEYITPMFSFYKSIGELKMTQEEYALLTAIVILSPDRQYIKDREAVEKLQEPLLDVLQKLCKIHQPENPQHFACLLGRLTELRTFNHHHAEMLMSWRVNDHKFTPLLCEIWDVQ

CC(C)(C)C(=O)CCl
inactive: [1] | [2] | [4] | [5] | [6] | [7] | [8] | [9] | [10] | [11] | [12] | [13]
active: [3] 20 µM

C=CCN(CC=C)C(=O)C(Cl)Cl
inactive: [3] | [4] | [5] | [6] | [7] | [8] | [9] | [10] | [11] | [12] | [14] | [15] | [16] | [13]

Nc1ccccc1C(=O)OCCc1ccccc1
inactive: [2]

[N-]=[N+]=CC(=O)OC[C@H](N)C(=O)O
inactive: [17] | [13]

CCOP(=O)(OCC)OCC
inactive: [2] | [14] | [18] | [16]

O=C(CCl)c1ccccc1
inactive: [8] | [10] | [12] | [14] | [18] | [17]
active: [3] 4.98 µM | [4] 7.82 µM | [5] 9.6 µM | [6] 9.98 µM | [7] 36.5 µM | [9] 36.2 µM | [11] 14.6 µM | [15] 11.6 µM | [16] 78.5 µM | [19] 69.7 µM

CC(O)CN(CC(C)O)CC(C)O (configuration not stated)
inactive: [20] | [14] | [18] | [15] | [16]

S=c1[nH]c2ccccc2[nH]1
inactive: [2]

CC(C)(c1cc(Cl)c(O)c(Cl)c1)c1cc(Cl)c(O)c(Cl)c1
inactive: [8] | [9] | [10] | [12] | [14] | [16] | [19]
active: [3] 32.1 µM | [4] 29.4 µM | [5] 28.9 µM | [6] 30.2 µM | [7] 7.45 µM | [11] 32.1 µM | [18] 74.7 µM | [15] 78.1 µM

O=P1(NCCCl)OCCCN1CCCl (configuration not stated)
inactive: [3] | [4] | [5] | [6] | [7] | [8] | [9] | [10] | [11] | [12] | [13]

O=C(O)CCl
inactive: [2] | [14] | [18] | [16]

C[C@]12CC[C@H]3[C@@H](CC[C@@]45O[C@@H]4C(O)=C(C#N)C[C@]35C)[C@@H]1CC[C@@H]2O
inactive: [13]
